These results are taken from PubChem BioAssay (NCI).

SMILES strings stand for the structures. Compounds without any hit were thinned out: in the full panel of roughly 83,000, 20% have a hit.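 A percent growth of 40 corresponds to 60% growth inhibition; 0 means no net growth; -100 means all cells died. Active threshold: below 10.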 Calls of active or inactive are those of the source.

The assay deals with M14 melanoma. The experiment in a line: NCI-60 one-dose screen, 48 h (100 = growth as untreated, 0 = no growth, -100 = all killed). The note with it: 10 µM unless noted. As for the experimental part: Growth inhibition of the M14 human tumor cell line is measured as a screen for anti-cancer activity. Cells are grown in 96 well plates and exposed to the test compound for 48 hours. Compounds are tested at a single concentration, which is 10^-5 M for most compounds. The reported endpoint is percent growth (GI% or GIPRCNT), where numbers from 0 - 100% represent growth inhibition, and numbers from -100% - 0 represent cell death. For example, a value of 40 represents 60% growth inhibition. A value of 0 means no net growth occurred over the course of the experiment. A value of -40 indicates 40% of cells at the beginning of the experiment died by the end of the experiment. A value of -100 means all cells are dead at the end of the experiment.
NCI-60 Human Tumor Cell Lines Screen was performed using the standard one-dose NCI protocol, which is described in more detail at https://dtp.cancer.gov/discovery_development/nci-60/default.htm.
Compounds with GIPRCNT values below 10 were considered active. Activity score was based on GIPRCNT using the following formula: […]
Score is 0 for GIPRCNT values of 100 or above, 50 for GIPRCNT values of 0, and 100 for GIPRCNT values of -100.
`O=C1NC(=S)NC(=O)C1=Cc1cccc(C=C2C(=O)NC(=S)NC2=O)c1`: the growth was -58.6% (active).

Regarding `Cc1ccc(C(=O)Nc2ccccc2C(=O)N/N=C(\c2ccccc2)c2ccccn2)cc1`, the growth was -38.9% (active).

As to `C=C1C(=O)O[C@H]2[C@H]1CC/C(CNC(=O)/C=C/c1ccc(Br)cc1)=C\CC[C@@]1(C)O[C@@H]21`, the growth is -72.4% (active).

Consider `COc1ccc(-c2nc(N/N=C/c3ccco3)nc(N3CCOCC3)c2C#N)cc1`, for which the growth is 85.3% (inactive).

Consider `COc1ccncc1C#Cc1cncc(C(=O)Nc2ccc(CN3CCN(C)CC3)c(C(F)(F)F)c2)c1`, for which the growth was -3.19% (active).

For the compound `COc1cc(/C=C2\C(=O)N(Cc3ccc(Cl)cc3)c3ccccc32)cc(OC)c1OC`, the growth is 37.7% (inactive).

For `C=CCn1c(SCC(=O)Nc2ccc(C(=O)/C=C/c3cc(OC)c(OC)c(OC)c3)cc2)nnc1-c1cc(-c2ccc(S(C)(=O)=O)cc2)nc2ccccc12`, the growth is 88.8% (inactive).

Consider `C=C1C(=O)O[C@H]2[C@H]1CC/C(COC(=O)CCCCCC(=O)OC/C1=C/CC[C@@]3(C)O[C@H]3[C@H]3OC(=O)C(=C)[C@@H]3CC1)=C\CC[C@@]1(C)O[C@@H]21`, for which the growth was -0.138% (active).

As to `CC1=CC2(C)/C=C(C)/C=C\CC(O)/C=C3/C=CC(=C4C(=O)OC2(CC1C)C4=O)OC3` (stereo not given), the growth was -77.1% (active).

Consider `COc1ccc(C(O)c2cc3c(N)c(C(=O)Nc4ccc(Cl)cc4)sc3nc2C)cc1` (stereo not given), for which the growth is 7.86% (active).

Regarding `CN(C)C(=O)OCc1nc2c(N3CCOCC3)nc(-c3ccccc3)nc2n1C`, the growth was -54.5% (active).

Turning to `COc1cc(NCC(O)CN(CC(C)C)CC(C)C)c2nc(C)ccc2c1` (stereo not given), the growth is 88.6% (inactive).

Take `ClCC1(Cn2cnc3c(Cl)nc(Cl)nc32)COC1`: the growth is 62.6% (inactive).

With `O=C(O)c1ccc[n+](CC(=O)N2CCN(c3cc4c(cc3F)c(=O)c(C(=O)O)cn4C3CC3)CC2)c1`, the growth was 64.6% (inactive).

With `Nc1c(C(=O)Nc2cccc3ccncc23)sc2nc3c(cc12)C(=O)CCC3`, the growth is 26.1% (inactive).

`O=C1Nc2cc(-c3ccncc3)ccc2/C1=C/c1ccc[nH]1`: the growth is 91.9% (inactive).

For the compound `CS(=O)(=O)Nc1cc(-c2ccc3ncnc(Nc4ccc5[nH]ncc5c4)c3c2)cnc1Cl`, the growth is 80.8% (inactive).

Regarding `CCOC(=O)c1c(SC)nn(-c2cc(=O)[nH]c3ccc(Br)cc23)c1N`, the growth is 109% (inactive).

For the compound `NNC(=O)/C(=C\c1ccc([N+](=O)[O-])cc1)CC(=O)c1ccc(Cl)c(Cl)c1`, the growth is 85.6% (inactive).

For the compound `O=C(CSc1nc2sc3c(c2c(=O)n1Cc1ccccc1)CCCC3)N1CCN(c2ccccc2)CC1`, the growth is 97.2% (inactive).

Take `NC(=S)N/N=C(/c1ccccc1)c1ccccc1N`: the growth is 88.2% (inactive).

With `COc1ccc(NC(=O)c2sc3nc(C)c(C(=O)c4ccc(OC)cc4)cc3c2N)cc1`, the growth was 32.8% (inactive).

For the compound `CCCc1cc2c(cc1Br)OCO2`, the growth was 88.5% (inactive).

For `Cc1[nH]n(-c2cccc(Cl)c2)c(=O)c1/C=C1\C=Nc2ccc(Br)cc21`, the growth was 54.3% (inactive).

`CCCCCCCCCCCCCCCC(=O)OC[C@@]1(O)C[C@@]23CC[C@@H]4C(C)(C)[C@H](O)CC[C@@]4(C)[C@@H]2CC[C@H]1C3`: the growth is -30.4% (active).

For the compound `CCN(CC)CCSCCCNc1c(C)cnc2cc(Cl)ccc12`, the growth is 89.5% (inactive).

`CCN(CC)CCCCCCNc1cc(OC)cc2cccnc12`: the growth was -28.7% (active).

Regarding `O=C(N/N=C/c1ccncc1)c1ccccc1Nc1cccc(C(F)(F)F)c1`, the growth was 87.4% (inactive).

`Fc1ccc(C2CC(c3cccc(Nc4ccncc4)c3)=NN2c2ccc(Cl)cc2)cc1` (stereo not given): the growth was 101% (inactive).

Turning to `COc1cccc(-c2nc3occn3c2-c2ccnc(NCCCNS(=O)(=O)c3cccc(F)c3)n2)c1`, the growth was 60.9% (inactive).

`CC1(C)CN(Cc2ccccc2)CCN1Cc1ccccc1`: the growth is 107% (inactive).

Regarding `N#Cc1c(NC(=O)c2cccc(Br)c2)sc2c1CCCC2`, the growth was 72.2% (inactive).

`COc1ccccc1Nc1cc(O)c2c(=O)cc(-c3ccccc3)oc2c1`: the growth is 20.8% (inactive).

Regarding `O=c1[nH]c2c(s1)CCCC2CN1CCCCC1` (stereo not given), the growth was 90.6% (inactive).

In the case of `C=Cc1cc[n+](CCCCCCCCCCCC)cc1`, the growth was 102% (inactive).

With `COc1ccc(-c2nn(Cc3ccccc3)c3c2-c2oncc2CC3)cc1OC`, the growth was 127% (inactive).

Regarding `CCN(CC)CCOC(COc1cc(C)cc(C)c1)COc1cc(C)cc(C)c1`, the growth was 7.46% (active).

With `N#CC1=C(N)Oc2c(ccc3ccccc23)C1c1ccc([N+](=O)[O-])cc1` (stereo not given), the growth is 67.8% (inactive).

For the compound `COc1ccc(-c2nc(SCC(C)C)nc(N/N=C(/C)c3ccc(OC)c(OC)c3)c2C#N)cc1`, the growth was 94% (inactive).

Regarding `Cn1ncc2c(Nc3ccccc3Cl)nc(Cl)nc21`, the growth is 124% (inactive).
